# From PubChem BioAssay (EPA / NIEHS)
# Where “and” joins values, the source holds several entries; their conditions need not be identical. Identical values can stand only once. Records with an inconclusive call do not appear. Calls of active or inactive are those of the source. The calls were made as follows, unless noted: active = hit-call score of the fitted dose curve at least 0.9, where 1 is the maximum; inactive = score below 0.9.
# Key:
# [1] = read-out: NAD(P)H dehydrogenase [quinone] 1 (NQO1), NQO1 (gene 1728); test: LTEA_HepaRG_NQO1: Life Technologies and Expression Analysis (LTEA) Assay for NAD(P)H dehydrogenase [quinone] 1 (NQO1) using HepaRG (AID 2283526); settings: mRNA level, 48 h; actives raise or lower the signal
# Method in brief: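 HepaRG, 48 h post-plating → serum-free induction medium → test chemical 48 h (duplicate, 100 uM top, half-log x8, 0.5% DMSO) → RNA isolation → qRT-PCR, ACTB/GAPDH/POLR2A normalization; bidirectional curve fit vs DMSO baseline.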
# [2] = read-out: Nuclear factor erythroid 2-related factor 2 (Homo sapiens) (UniProt Q16236); test: LTEA_HepaRG_NFE2L2: Life Technologies and Expression Analysis (LTEA) Assay for Nuclear factor erythroid 2-related factor 2 (NFE2L2) Transcription Factor using HepaRG (AID 2283527); settings: mRNA level, 48 h; actives raise or lower the signal;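 as to outcome: TaqMan qRT-PCR transcript level normalised to ACTB GAPDH and POLR2A housekeeping genes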
# Method in brief: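 Transcript level of NFE2L2 is the read-out, measured by microfluidic TaqMan qRT-PCR and normalized to three housekeeping genes. Human HepaRG cultures received test chemical for 48 h at up to 100 uM in half-log steps. Gain or loss of signal is fitted relative to 0.5% DMSO.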
# [3] = read-out: succinate dehydrogenase complex iron sulfur subunit B (SDHB), SDHB (gene 6390); test: LTEA_HepaRG_SDHB: Life Technologies and Expression Analysis (LTEA) Assay for succinate dehydrogenase complex iron sulfur subunit B (SDHB) using HepaRG (AID 2283528); settings: mRNA level, 48 h; actives raise or lower the signal
# Method in brief: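 Readout is SDHB transcript level by qRT-PCR, normalised to three housekeeping genes and fitted bidirectionally against 0.5% DMSO vehicle. Human HepaRG cells were treated for 48 h at up to 100 uM.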
# [4] = read-out: Signal transducer and activator of transcription 3 (Homo sapiens) (UniProt P40763); test: LTEA_HepaRG_STAT3: Life Technologies and Expression Analysis (LTEA) Assay for Signal transducer and activator of transcription (STAT3) using HepaRG (AID 2283529); settings: mRNA level, 48 h; actives raise or lower the signal
# Method in brief: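 Read-out is STAT3 mRNA level by qRT-PCR, normalized to three housekeeping genes, in human HepaRG liver cells treated for 48 h. Concentrations ran from 100 uM downward in half-log steps; curves were fitted for gain or loss relative to 0.5% DMSO.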
# [5] = read-out: solute carrier (SLCO1B1), SLCO1B1 (gene 10599); test: LTEA_HepaRG_SLCO1B1: Life Technologies and Expression Analysis (LTEA) Assay for solute carrier (SLCO1B1) using HepaRG (AID 2283530); settings: mRNA level, 48 h; actives raise or lower the signal
# Method in brief: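 Differentiated human HepaRG cells were exposed for 48 h in serum-free induction medium to eight half-log concentrations, top 100 uM, in 0.5% DMSO. SLCO1B1 mRNA was measured by qRT-PCR, normalized to ACTB, GAPDH and POLR2A, and fitted bidirectionally against DMSO.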
# [6] = read-out: sulfotransferase 2A1 (SULT2A1), SULT2A1 (gene 6822); test: LTEA_HepaRG_SULT2A1: Life Technologies and Expression Analysis (LTEA) Assay for sulfotransferase 2A1 (SULT2A1) using HepaRG (AID 2283531); settings: mRNA level, 48 h; actives raise or lower the signal
# Method in brief: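 HepaRG human liver cells, 48 h exposure in serum-free induction medium to 8 half-log concentrations topping at 100 µM (0.5% DMSO), duplicate wells. SULT2A1 mRNA measured by TaqMan qRT-PCR, normalized to ACTB/GAPDH/POLR2A; bidirectional fit against DMSO.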
# [7] = read-out: Transforming Growth Factor (TGFA), TGFA (gene 7039); test: LTEA_HepaRG_TGFA: Life Technologies and Expression Analysis (LTEA) Assay for Transforming Growth Factor (TGFA) using HepaRG (AID 2283532); settings: mRNA level, 48 h; actives raise or lower the signal
# Method in brief: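 HepaRG (human liver line), 48 h exposure, 8 conc. half-log down from 100 uM, 0.5% DMSO vehicle, duplicates; serum-free induction medium. TGFA mRNA by TaqMan qRT-PCR, ACTB/GAPDH/POLR2A normalization; gain/loss fit vs DMSO.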
# [8] = read-out: Transforming Growth Factor (TGFB1), TGFB1 (gene 7040); test: LTEA_HepaRG_TGFB1: Life Technologies and Expression Analysis (LTEA) Assay for Transforming Growth Factor (TGFB1) Transporter using HepaRG (AID 2283533); settings: mRNA level, 48 h; actives raise or lower the signal
# Method in brief: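 Differentiated HepaRG cells exposed 48 hr in serum-free induction medium to eight half-log concentrations up to 100 uM (0.5% DMSO), duplicate; TGFB1 mRNA by TaqMan qRT-PCR normalised to ACTB, GAPDH, POLR2A; bidirectional fit against DMSO.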
# [9] = read-out: TIMP1, TIMP1 (gene 7076); test: LTEA_HepaRG_TIMP1: Life Technologies and Expression Analysis (LTEA) Assay for TIMP1 using HepaRG (AID 2283534); settings: mRNA level, 48 h; actives raise or lower the signal;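 also: TaqMan qRT-PCR signal normalized to ACTB GAPDH and POLR2A housekeeping genes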
# Method in brief: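 Differentiated HepaRG cells exposed 48 h in serum-free induction medium, duplicates, eight half-log concentrations from 100 uM in 0.5% DMSO. TIMP1 mRNA by qRT-PCR normalized to ACTB, GAPDH, POLR2A; bidirectional fitting against DMSO.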
# [10] = read-out: Tumor necrosis factor receptor 1 (TNFRSF1A), TNFRSF1A (gene 7132); test: LTEA_HepaRG_TNFRSF1A: Life Technologies and Expression Analysis (LTEA) Assay for Tumor necrosis factor receptor 1 (TNFRSF1A) using HepaRG (AID 2283535); settings: mRNA level, 48 h; actives raise or lower the signal
# Method in brief: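 Differentiated HepaRG cells in serum-free induction medium, exposed 48 h in duplicate to 8 half-log concentrations up to 100 uM in 0.5% DMSO. TNFRSF1A mRNA by Fluidigm TaqMan qRT-PCR, normalized to ACTB, GAPDH, POLR2A; bidirectional fit.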
# [11] = read-out: Thyroid Hormone Responsive (THRSP), THRSP (gene 7069); test: LTEA_HepaRG_THRSP: Life Technologies and Expression Analysis (LTEA) Assay for Thyroid Hormone Responsive (THRSP) using HepaRG (AID 2283536); settings: mRNA level, 48 h; actives raise or lower the signal
# Method in brief: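 mRNA induction or loss relative to 0.5% DMSO vehicle was fitted bidirectionally across an eight-point curve whose highest exposure was 100 uM. Human HepaRG liver cells received chemicals in duplicate over 48 h before RNA extraction.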
# [12] = read-out: Cellular tumor antigen p53 (Homo sapiens) (UniProt P04637); test: LTEA_HepaRG_TP53: Life Technologies and Expression Analysis (LTEA) Assay for Tumor Protein P53 (TP53) using HepaRG (AID 2283537); settings: mRNA level, 48 h; actives raise or lower the signal
# Method in brief: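 Read-out is TP53 transcript level by microfluidic qRT-PCR, normalised to three housekeeping genes and fitted bidirectionally against DMSO. Human HepaRG cells received compounds for 48 h, highest concentration 100 uM.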
# [13] = read-out: UDP glucuronosyltransferase (UGT1A6), UGT1A6 (gene 54578); test: LTEA_HepaRG_UGT1A6: Life Technologies and Expression Analysis (LTEA) Assay for UDP glucuronosyltransferase (UGT1A6) using HepaRG (AID 2283539); settings: mRNA level, 48 h; actives raise or lower the signal
# Method in brief: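 Differentiated HepaRG cells, ~100,000/well, were exposed for 48 h in serum-free induction medium with 0.5% DMSO to 8-point half-log series topping at 100 uM, in duplicate. mRNA measured by Fluidigm TaqMan qRT-PCR, normalized to ACTB, GAPDH and POLR2A.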
# [14] = read-out: X-box binding protein 1 (XBP1), XBP1 (gene 7494); test: LTEA_HepaRG_XBP1: Life Technologies and Expression Analysis (LTEA) Assay for X-box binding protein 1 (XBP1) using HepaRG (AID 2283540); settings: mRNA level, 48 h; actives raise or lower the signal
# Method in brief: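 Differentiated human HepaRG cells in serum-free induction medium exposed 48 h in duplicate to eight half-log concentrations up to 100 uM in 0.5% DMSO. XBP1 mRNA measured by Fluidigm TaqMan qRT-PCR, normalized to ACTB, GAPDH, POLR2A; bidirectional fitting against DMSO.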
# [15] = LTEA_HepaRG_LDH_cytotoxicity: Cytotoxicity Assessment in the Life Technologies and Expression Analysis (LTEA) Assay (AID 2283563; active = hit-call score of the fitted dose curve at least 0.9, where 1 is the maximum;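 as to AC50: LDH activity released into spent culture medium as a marker of cell death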)
# Method in brief: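 Differentiated HepaRG cells in serum-free induction medium, exposed 48 h in duplicate to 8 half-log concentrations up to 100 uM in 0.5% DMSO. Cytotoxicity from LDH measured in spent medium, fit relative to DMSO.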
# [16] = ATG_XTT_Cytotoxicity: Cytotoxicity Assessment in the Attagene TRANS-FACTORIAL HepG2 Assay (AID 2283584; active = hit-call score of the fitted dose curve at least 0.9, where 1 is the maximum)
# Method in brief: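 HepG2 cells transiently transfected with GAL4-UAS multiple reporter units, dosed 24 h; cytotoxicity read by XTT as loss of signal versus DMSO baseline.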
# [17] = TOX21_p53_BLA_p2_viability: Viability Assessment in the Tox21 HCT-116 p53 Agonism Beta-lactamase Assay, Phase 2 (AID 2283591; active = hit-call score of the fitted dose curve at least 0.9, where 1 is the maximum;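 also: compound exposure lasted 16 h at 37 °C; actives lower the ATP signal meaning cytotoxicity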)
# Method in brief: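 Cytotoxicity readout: CellTiter-Glo ATP luminescence, 30 min at room temperature, after the beta-lactamase read. Cells were HCT116 exposed 16 h at 37C to compounds pin-transferred at 217-fold dilution from DMSO stocks.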
# [18] = target: Cellular tumor antigen p53 (Homo sapiens) (UniProt P04637); test: TOX21_p53_BLA_p2_ratio: Tox21 HCT-116 p53 Agonism Beta-lactamase Assay, Ratio, Phase 2 (AID 2283592; active = hit-call score of the fitted dose curve at least 0.9, where 1 is the maximum)
# Cellular tumor antigen p53 (Homo sapiens), sequence (P04637 whole entry, looked up): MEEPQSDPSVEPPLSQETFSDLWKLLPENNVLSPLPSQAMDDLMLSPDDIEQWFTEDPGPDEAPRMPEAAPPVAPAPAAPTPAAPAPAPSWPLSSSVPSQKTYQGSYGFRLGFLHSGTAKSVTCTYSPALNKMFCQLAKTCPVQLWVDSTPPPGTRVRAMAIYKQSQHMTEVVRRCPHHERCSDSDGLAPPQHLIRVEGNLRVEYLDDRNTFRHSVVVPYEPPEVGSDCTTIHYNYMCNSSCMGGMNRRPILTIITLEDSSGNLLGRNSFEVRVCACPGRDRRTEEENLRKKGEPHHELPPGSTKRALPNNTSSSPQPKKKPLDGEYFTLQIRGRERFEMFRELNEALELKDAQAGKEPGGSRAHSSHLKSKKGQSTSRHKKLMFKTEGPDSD
# Method in brief: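 HCT-116 cells with p53-responsive beta-lactamase reporter, 4000 cells/well, preincubated 5 h, then compound in DMSO (217-fold dilution) for 16 h at 37C. CCF4-AM substrate 2 h at room temperature; 460/530 nm emission ratio fitted upward versus DMSO.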
# [19] = read-out: UDP glucuronosyltransferase (UGT1A1), UGT1A1 (gene 54658); test: LTEA_HepaRG_UGT1A1: Life Technologies and Expression Analysis (LTEA) Assay for UDP glucuronosyltransferase (UGT1A1) using HepaRG (AID 2283538); settings: mRNA level, 48 h; actives raise or lower the signal
# Method in brief: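 Readout is UGT1A1 transcript level by qRT-PCR, normalized to three housekeeping genes, after 48 h chemical treatment of HepaRG cells. Concentrations ran from 100 uM down in half-log steps with 0.5% DMSO, and gain or loss relative to DMSO was fitted.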
# Nuclear factor erythroid 2-related factor 2 (Homo sapiens), sequence (Q16236 whole entry, looked up): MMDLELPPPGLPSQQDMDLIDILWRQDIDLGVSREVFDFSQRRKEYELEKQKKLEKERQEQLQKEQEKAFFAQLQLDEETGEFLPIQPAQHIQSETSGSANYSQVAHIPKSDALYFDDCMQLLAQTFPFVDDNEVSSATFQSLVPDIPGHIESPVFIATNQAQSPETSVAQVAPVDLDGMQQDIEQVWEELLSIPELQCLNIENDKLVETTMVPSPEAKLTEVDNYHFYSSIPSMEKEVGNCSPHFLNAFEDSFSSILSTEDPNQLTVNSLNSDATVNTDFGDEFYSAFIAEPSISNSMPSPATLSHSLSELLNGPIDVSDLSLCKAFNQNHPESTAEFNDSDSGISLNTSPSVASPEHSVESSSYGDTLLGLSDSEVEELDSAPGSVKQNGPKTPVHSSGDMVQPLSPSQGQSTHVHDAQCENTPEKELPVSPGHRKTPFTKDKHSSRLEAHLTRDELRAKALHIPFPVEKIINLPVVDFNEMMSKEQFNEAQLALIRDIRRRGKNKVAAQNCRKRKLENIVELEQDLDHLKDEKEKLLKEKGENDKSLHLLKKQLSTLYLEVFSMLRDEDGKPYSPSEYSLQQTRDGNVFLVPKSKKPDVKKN
# Signal transducer and activator of transcription 3 (Homo sapiens), sequence (P40763 whole entry, looked up): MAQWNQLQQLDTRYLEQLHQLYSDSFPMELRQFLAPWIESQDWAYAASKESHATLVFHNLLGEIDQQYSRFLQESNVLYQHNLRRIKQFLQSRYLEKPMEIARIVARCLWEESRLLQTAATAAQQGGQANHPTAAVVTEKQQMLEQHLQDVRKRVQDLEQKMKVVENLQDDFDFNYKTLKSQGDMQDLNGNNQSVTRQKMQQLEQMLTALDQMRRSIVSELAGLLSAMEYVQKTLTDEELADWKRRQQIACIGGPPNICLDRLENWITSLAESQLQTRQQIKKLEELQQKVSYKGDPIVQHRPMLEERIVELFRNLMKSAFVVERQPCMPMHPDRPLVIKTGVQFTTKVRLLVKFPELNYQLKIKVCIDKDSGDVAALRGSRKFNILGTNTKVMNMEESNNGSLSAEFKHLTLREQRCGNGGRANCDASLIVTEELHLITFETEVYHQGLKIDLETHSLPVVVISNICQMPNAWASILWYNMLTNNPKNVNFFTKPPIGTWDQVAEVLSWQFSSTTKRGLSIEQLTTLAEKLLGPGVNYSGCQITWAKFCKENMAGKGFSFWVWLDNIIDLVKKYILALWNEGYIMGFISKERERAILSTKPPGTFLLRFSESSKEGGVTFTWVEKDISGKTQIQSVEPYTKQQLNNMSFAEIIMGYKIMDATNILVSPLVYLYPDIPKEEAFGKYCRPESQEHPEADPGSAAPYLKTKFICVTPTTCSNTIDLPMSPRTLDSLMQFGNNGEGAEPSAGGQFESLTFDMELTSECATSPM
smiles,measurement,setting,value
O=[N+]([O-])c1ccc(Oc2ccc(Cl)cc2Cl)cc1,outcome,[1],inactive
same,outcome,[2],inactive
same,outcome,[3],inactive
same,outcome,[4],inactive
same,outcome,[5],inactive
same,outcome,[6],inactive
same,outcome,[7],inactive
same,outcome,[8],inactive
same,outcome,[9],inactive
same,outcome,[10],inactive
same,outcome,[11],inactive
same,outcome,[12],inactive
same,outcome,[13],inactive
same,outcome,[14],inactive
same,AC50,[15],73.8 µM (active)
same,outcome,[16],inactive
same,outcome,[17],inactive
same,outcome,[18],inactive
CC(C)(C)C(O)(CCc1ccc(Cl)cc1)Cn1cncn1 (configuration not stated),outcome,[1],inactive
same,AC50,[2],50 µM (active)
same,outcome,[3],inactive
same,outcome,[5],inactive
same,AC50,[6],80.2 µM (active)
same,outcome,[7],inactive
same,AC50,[8],50 µM (active)
same,outcome,[9],inactive
same,outcome,[10],inactive
same,AC50,[11],12.7 µM (active)
same,AC50,[12],71.9 µM (active)
same,AC50,[19],1.32 µM (active)
same,outcome,[13],inactive
same,outcome,[14],inactive
same,AC50,[15],72 µM (active)
same,outcome,[16],inactive
same,outcome,[17],inactive
Clc1ccc(C(c2ccc(Cl)cc2)C(Cl)Cl)cc1,outcome,[1],inactive
same,outcome,[2],inactive
same,outcome,[3],inactive
same,outcome,[5],inactive
same,outcome,[6],inactive
same,outcome,[7],inactive
same,outcome,[8],inactive
same,outcome,[9],inactive
same,outcome,[10],inactive
same,AC50,[11],90.5 µM (active)
same,outcome,[12],inactive
same,AC50,[19],6.66 µM (active)
same,outcome,[13],inactive
same,outcome,[14],inactive
same,outcome,[15],inactive
same,outcome,[16],inactive
same,AC50,[17],59.6 µM (active) and 33.7 µM (active)
